Screening data deposited in PubChem BioAssay by National Center for Advancing Translational Sciences (NCATS).
Only some compounds are listed: those with a hit (about 21% of all), similar ones and a draw of the others.
Shiga inhibitor: A qHTS for Small Molecule Inhibitors of Shiga Toxin | Vero cells, Shiga toxin protein synthesis inhibition reporter | inhibition, % at 38.7 µM | 290,000 tested, 9.2% active; in the data active = inhibition mostly above about 28%, no sharp cut-off; inactive = mostly below about 43%; also: 0% is about no effect
Pf growth 48h: Primary qHTS for delayed death inhibitors of the malarial parasite plastid, 48 hour incubation | 310,000 tested, 5.9% active | Potency, µM (highest dose often 28.7 µM), inactives show top-dose activity change, negative = inhibition, usual class: inhibitors | P. falciparum luciferase growth in erythrocytes, 48 h; also: potency is read from the fitted curve at half-maximal effect; % is scaled to controls: 0 for no effect and ±100 for the full control effect
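Parasite viability was followed by luminescence of a genomically integrated firefly luciferase. Cultures held 0.1% parasitemia at 2% hematocrit (final), incubated under 5% CO2 at 37 C.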
Cycloheximide cs: Cycloheximide Counterscreen for Small Molecule Inhibitors of Shiga Toxin; cell reporter, cycloheximide protein synthesis inhibition counterscreen; max response, %; 300,000 tested, 12% active; AID 2314, 2010; in the data active = max response mostly above about 13%, no sharp cut-off; inactive = mostly below about 14%; also: read at 38.3 µM for the half of the compounds with a filed dose; 0% is about no effect
NS1 inh: qHTS Assay for Inhibitors of Influenza NS1 Protein Function | AID 2326, 2010 | Potency, µM (series often up to 46.1 µM), for inactives: at the top dose activity, positive = more growth | 270,000 tested, 0.4% active; calls by dose curve; also: potency is read from the fitted curve at half-maximal effect; actives are rising curves; nearly all actives have a fitted effect of over 50% in size
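Read-out: OD600 growth recovery of NS1-expressing budding yeast. Cells grown overnight at 30C in -URA glucose medium, washed, resuspended and diluted 1:100 in 2% galactose assay medium, pH 6.0. Same strain lacking NS1 served as positive control.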
Pf growth 96h: Primary qHTS for delayed death inhibitors of the malarial parasite plastid, 96 hour incubation. 320,000 tested, 6.9% active. P. falciparum luciferase reporter growth, 96 h. Potency, µM (doses to about 28.7 µM), inactives show at the top dose activity change, negative = inhibition, most hits filed as inhibitors. AID 504834, 2011; also: potency is read from the fitted curve at half-maximal effect; % is scaled to controls: 0 for no effect and ±100 for the full control effect
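Parasite growth measured via integrated firefly luciferase reporter in P. falciparum. Infected erythrocytes at 2% hematocrit, 0.05% parasitemia final were treated 96 hours at 37 C under 5% CO2, and luminescence was read.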
Active calls of the source: *; ? = inconclusive; nt = not tested or not shown; [ ] = remark or other dose. Unless noted, calls follow the shape of the dose curve; as a rule, active = well fitted inhibition curve with a large enough effect; inconclusive = small, poorly fitted or top-dose-only effect, or another doubt; inactive = no such curve, though single readings can be large or run the other way.

SMILES	Shiga inhibitor	Pf growth 48h	Cycloheximide cs	NS1 inh	Pf growth 96h
Cc1cc(-c2ccccc2)cc(-c2ccccc2)[n+]1CCc1ccccc1	nt	0.47µM*	nt	nt	0.52µM*
CCOC(=O)N1C=CC(C)=C[C@@H]2[C@@H](N3C(=O)c4ccccc4C3=O)C(=O)N21	-6	0%	-3	-8%	-7%
O=C(O)c1ccc(CNCc2ccc(Cl)cc2Cl)cc1	4	-3%	-1	-5%	nt
NC(=O)C1CCN(C(=O)COc2ccc(S(=O)(=O)NCc3ccccc3)cc2Cl)CC1	-7	?	-4	6%	?
CCOc1cc(C=O)ccc1OCC(=O)N1CCCC1	6	5%	-3	6%	13%
CCCCNc1nc2ccccc2nc1Cl	31	?	-2	0%	-20%
COc1cccc(-c2nn(-c3ccccc3)cc2CN(C)C(C)c2ccncn2)c1 (stereo unspecified)	19	?	6	0%	?
O=C(CN1CCc2ccccc2C1)Nc1ccc(F)cc1	-6	-1%	-2	0%	0%
O=c1nc(SCc2c(F)cccc2Cl)nc(-c2ccccc2)[nH]1	-13	13%	-2	-5%	5%
CCc1nc(NCC2CCCN2CC)c2nnn(Cc3ccccc3F)c2n1 (stereo unspecified)	-7	?	-3	2%	nt
O=C(NCCCN1CCOCC1)c1cc(-c2ccc(Cl)s2)nc2ccccc12	nt	17µM*	nt	nt	?
CCc1n[nH]c(=O)n1Cn1c(CC)n[nH]c1=O	-1	nt	-4	-5%	10µM*
O=S(=O)(Nc1cccc(-c2nnco2)c1)c1ccc(F)cc1F	-1	13%	-1	1%	-1%
Cc1ccccc1C1c2[nH]c3ccccc3c2CCN1C(=O)c1ccc(=O)n(C)n1 (stereo unspecified)	9	?	-2	12%	13µM*
CC(=O)Nc1cc(-c2ccc(F)cc2)[nH]n1	129	87%	24*	nt	-3%
O=C(N/N=C/c1cccs1)/C(=C/c1ccccc1)NC(=O)c1ccccc1	-6	-9%	-2	18%	-8%
Cc1nn(C)c(C(=O)NC(=S)Nc2ccccc2Br)c1Cl	17	12%	22*	-1%	51%
Cc1ccc(C(=O)O/N=C(\N)Cc2cccs2)c(Cl)c1	85*	-13%	82*	-111%	?
Cc1cc[n+](CC(=O)c2ccc(NC(=O)c3ccccc3)cc2)cc1	-13	?	6	nt	15%
COc1cccc(-c2nc(C(N)=O)c3[nH]c(=O)n(-c4cccc(Cl)c4)c3n2)c1OC	13	15µM*	-3	-70%	?
Nc1ccc(-c2nc3ncccc3o2)c(Cl)c1	60*	40%	31*	-6%	4%
COc1ccc(CCNC(=O)c2c(N)n(CCN3CCOCC3)c3nc4ccccc4nc23)cc1OC	-3	9.3µM*	-5	-11%	4.7µM*
O=C(NCCCO)c1cc2c([nH]c3ccccc32)c(-c2ccccc2)n1	-10	?	-2	-2%	5.9µM*
CN1CCC(=C2c3ccccc3C(O)c3ccccc32)CC1 (stereo unspecified)	18	2%	-3	4%	?
CN(C)S(=O)(=O)c1cccc(C(=O)Nc2cc(Cl)ccc2O)c1	34	?	40*	-57%	-28%
SMILES	Shiga inhibitor	Pf growth 48h	Cycloheximide cs	NS1 inh	Pf growth 96h
O=S(=O)(Nc1ccc(-c2cn3ccccc3n2)cc1)c1ccccc1	87*	6%	28*	3%	62%
CC(C)c1nnc(NC(=O)C2CCCN2C(=O)Nc2ccccc2[N+](=O)[O-])s1 (stereo unspecified)	-5	8%	-2	nt	-21%
CCN(CC)C(=O)CSc1nc2ccc(NC(=O)CSc3nnc(COc4ccccc4C)n3C)cc2s1	-3	?	0	-12%	9.3µM*
COc1cc(C(=O)N/N=C(\C)c2ccccn2)cc(OC)c1OC	-13	17%	8	-4%	18%
Cc1csc(NC(=O)CN2C(=O)c3ccccc3S2(=O)=O)n1	-23	16%	-2	3%	13µM*
CCCCOc1ccc(C(=O)Nc2cccc(C)n2)cc1	74*	-8%	43*	-108%	29%
COc1cc(/C=C(\C#N)c2nc3ccc(C)cc3[nH]2)cc([N+](=O)[O-])c1O	56*	?	30*	1%	?
COCCNC(=O)CN1C(=O)NC2(CCCc3cc(OC)ccc32)C1=O (stereo unspecified)	-8	-3%	-4	4%	1%
CCOc1ccccc1/C=C(/NC(=O)c1ccccc1)C(=O)NC(C)c1ccccc1 (stereo unspecified)	-10	5%	6	-4%	10µM*
CC(C)N(C(=O)CS(=O)(=O)c1ccc(Cl)c(Cl)c1)C(C)C	-7	-10%	-1	-4%	0%
COC(=O)C1=C(c2ccc(F)cc2OCc2ccccc2)C[C@@H]2CC[C@H]1N2C(=O)NCc1ccccc1Cl	nt	5.2µM*	nt	nt	4.1µM*
COc1ccccc1CCC(=O)N(C)CC(=O)Nc1ccc(Cl)c(C(F)(F)F)c1	5	-21%	-3	-8%	?
COC(=O)[C@]1(C)N[C@H](c2ccc(-c3ccc(F)cc3)cc2)[C@@H]2C(=O)N(C)C(=O)[C@@H]21	nt	?	nt	nt	-2%
CCn1c(SCC(=O)Nc2ccc3c(c2)OCO3)nnc1C(C)C	-8	35%	-2	-4%	-4%
O=C(c1ccco1)N1CCN(C(=O)c2ccc(CS(=O)c3ccc(F)cc3)o2)CC1 (stereo unspecified)	1	-10%	-6	3%	-15%
O=C(NCc1ccc(F)cc1)C1CCCN1S(=O)(=O)c1ccccc1C(F)(F)F (stereo unspecified)	nt	?	nt	nt	8%
Cc1csc(C(C)NC(=O)c2ccc(OC3CCN(CCc4ccccc4)CC3)cc2)n1 (stereo unspecified)	16	10µM*	14	-7%	9%
Cc1nc2ccc(NC(=O)Cc3cccc(F)c3)cc2s1	39*	30%	36*	nt	87%
Cc1nc(Nc2ccc(S(N)(=O)=O)cc2)sc1-c1ccccc1	47	20%	31*	-1%	32%
COc1ccc2c(c1)c(/C=N/Nc1nc3ccccc3[nH]1)c(C)n2C	36	1.5µM*	7	0%	1.7µM*
O=C(c1ccccc1)C1CCCN(Cc2nc(-c3cnccn3)no2)C1 (stereo unspecified)	19	-12%	-4	0%	5.2µM*
Nc1ncc(O)c(N)n1	-4	nt	2	nt	nt
O=C(CN1CCc2ccccc2C1)Nc1ccccc1Cl	-12	-8%	-1	-14%	?
CC(=O)n1c2c(c3ccccc31)OC(N)=C(C#N)C2c1ccc(C(C)C)cc1 (stereo unspecified)	83*	21%	46*	-29%	91%
Cc1noc(C)c1C(=O)Nc1sc(C)c(C)c1C#N	-4	?	-3	-64%	53%
Cc1nn(C)c(C)c1S(=O)(=O)N(CC(=O)NCCN1CCOCC1)c1ccc(C(C)C)cc1	-5	2%	-1	-9%	-26%
